# The panel holds about 83,000 compounds, 20% with a hit somewhere; the sample as a whole holds those more often.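 Treatment: one concentration, 48 hours, 96-well format. Scoring: percent growth, with anything below 10 considered active.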 A number with no mark means an inactive call. The source made the active and inactive calls.
# Legend:
# Assay in all cases: NCI-60 one-dose screen, 48 h (100 = growth as untreated, 0 = no growth, -100 = all killed)
# Conditions in all cases: 10 µM
# SR leukemia = test system: SR leukemia
# RPMI-8226 leukemia = test system: RPMI-8226 leukemia
# OVCAR-8 ovarian = test system: OVCAR-8 ovarian
# OVCAR-5 ovarian = test system: OVCAR-5 ovarian
# OVCAR-4 ovarian = test system: OVCAR-4 ovarian
# SK-OV-3 ovarian = test system: SK-OV-3 ovarian
# IGROV1 ovarian = test system: IGROV1 ovarian
# OVCAR-3 ovarian = test system: OVCAR-3 ovarian
# HS 578T breast = test system: HS 578T breast
# NCI/ADR-RES ovarian = test system: NCI/ADR-RES ovarian
# T-47D breast = test system: T-47D breast
# BT-549 breast = test system: BT-549 breast
# MDA-MB-435 melanoma = test system: MDA-MB-435 melanoma
# SW-620 colon = test system: SW-620 colon
# MCF7 breast = test system: MCF7 breast
# HCT-116 colon = test system: HCT-116 colon
# HCC-2998 colon = test system: HCC-2998 colon
# KM12 colon = test system: KM12 colon
# MDA-MB-468 breast = test system: MDA-MB-468 breast
SMILES,growth (SR leukemia),growth (RPMI-8226 leukemia),growth (OVCAR-8 ovarian),growth (OVCAR-5 ovarian),growth (OVCAR-4 ovarian),growth (SK-OV-3 ovarian),growth (IGROV1 ovarian),growth (OVCAR-3 ovarian),growth (HS 578T breast),growth (NCI/ADR-RES ovarian),growth (T-47D breast),growth (BT-549 breast),growth (MDA-MB-435 melanoma),growth (SW-620 colon),growth (MCF7 breast),growth (HCT-116 colon),growth (HCC-2998 colon),growth (KM12 colon),growth (MDA-MB-468 breast)
N#Cc1c(NC(=O)c2cccc(C(F)(F)F)c2)sc2c1CCC(O)=C2,14.6%,25%,41.6%,119%,29.5%,40.3%,34.4%,36.8%,44.1%,18.6%,16.5%,44.6%,9.7% (active),35.4%,27.9%,40.4%,36.3%,23.1%,-18.6% (active)
COC(=O)C[C@](O)(CCCC(C)(C)O)C(=O)O[C@H]1C(OC)=C[C@@]23CCC(=O)N2CCc2cc4c(cc2[C@@H]13)OCO4,80.6%,106%,107%,102%,90.1%,103%,93%,94.8%,87.9%,102%,89.8%,118%,104%,91.9%,87.3%,89.7%,88%,98.3%,81.1%
CN1CCN(Cc2ccc(C(=O)Nc3cccc(Nc4ccc5c(O)cccc5n4)c3)cc2C(F)(F)F)CC1,4.88% (active),-10.6% (active),-19.5% (active),-48.7% (active),-13.1% (active),-46.6% (active),-54.6% (active),-23% (active),-37.5% (active),-0.427% (active),-36.8% (active),-58.4% (active),-91.6% (active),-84% (active),-67.1% (active),-43.9% (active),-93.2% (active),-76.7% (active),-92.7% (active)
Nc1cc(-c2cccc(C(=O)NCc3ccc4c(c3)OCO4)c2)ccn1,76.1%,80.6%,103%,121%,90.1%,107%,112%,98.5%,94.4%,88.5%,77.4%,96.8%,102%,110%,86.5%,95.1%,103%,106%,88.1%
O=C1CCC(N2Cc3c(NCc4ccc(-c5ccccc5)cc4)cccc3C2=O)C(=O)N1 (centres undefined),72.5%,68.5%,34.9%,83.7%,69.8%,103%,57.4%,82.8%,51.7%,52.6%,41.5%,23.4%,93.2%,51.3%,76%,74.7%,67.4%,75.3%,-12.6% (active)
CC(C)C1=C[C@@]23CC[C@@H]4[C@](C)(CCC[C@]4(C)C(=O)NCc4ccccc4)[C@H]2C[C@@H]1[C@H]1C(=O)CCC(=O)[C@H]13,44.4%,40.4%,75.1%,83.8%,47.3%,105%,90.6%,86.9%,63.1%,74%,51.8%,68.7%,86%,85.4%,42.7%,60.4%,90%,84.6%,70.1%
O=C(NO)c1ccc(CNC(=O)[C@H]2Cc3c([nH]c4ccccc34)[C@H](c3ccc(Cl)cc3)N2)cc1,17.2%,16.9%,16.1%,-6.43% (active),39.7%,-12.7% (active),-24.6% (active),7.44% (active),6.12% (active),42%,-2.39% (active),26.9%,4.26% (active),-51.6% (active),3% (active),1.03% (active),-53.2% (active),19.6%,-33.5% (active)
O=C(NO)c1ccc(CN2CCN(c3nc(-c4ccccc4)c4ccccc4n3)CC2)cc1,8.6% (active),24.5%,8.54% (active),19.3%,22.7%,-22.2% (active),17.8%,27.6%,49.1%,-36.1% (active),8.88% (active),35.8%,27.8%,15.6%,9.79% (active),18.9%,12.6%,18.7%,-14.2% (active)
CCCn1c(=O)c2[nH]c(-c3ccc(OCc4nc5ccccc5[nH]4)cc3)nc2n(CCC)c1=O,39%,40%,27.6%,92.2%,3.46% (active),40.3%,39.8%,26.8%,-17.8% (active),66.3%,59.9%,21.1%,67%,46.8%,17.4%,5.38% (active),64.8%,63.8%,23.6%
O=C(CSc1nnc(-c2c[nH]c3ccccc23)n1-c1ccccc1)c1ccc(Cl)cc1,92.4%,83.2%,24.5%,90.7%,14.9%,72.1%,51.4%,73.9%,33.2%,5.85% (active),54.6%,69.8%,79.2%,70.3%,38.4%,45.7%,78.1%,78.7%,46.4%
O=C(CNc1nc(-c2ccccc2)cs1)Nc1ccc([N+](=O)[O-])cc1,10.8%,11.7%,17.7%,-39.6% (active),18%,53.9%,16.6%,13.1%,21.8%,-20.4% (active),2.53% (active),12.3%,40.6%,7.63% (active),1.69% (active),11.7%,-97.8% (active),36.7%,-88.2% (active)
CN1C(=O)/C(=C/c2nccs2)SC1=S,52.3%,97.2%,91.5%,95.6%,84.1%,105%,63.8%,114%,86.5%,93.5%,45.9%,90.2%,83.9%,92.5%,38.2%,85.2%,113%,90.2%,65.3%
COc1ccc(NC(=O)CSc2nnc(-c3ccc4nc(-c5ccc(Cl)cc5)[nH]c4c3)o2)cc1,43.5%,56.5%,14.1%,79.9%,-2.09% (active),101%,78.4%,55.3%,35.2%,81.3%,96.7%,29.9%,-7.51% (active),1.97% (active),17.1%,23.2%,111%,60.4%,90.8%
COc1ccc(Nc2nc(N)n(Cc3cccc(Br)c3)n2)cc1,12.6%,8.38% (active),26.2%,21.7%,7.22% (active),22.8%,12%,19.6%,-12.3% (active),2.23% (active),13.4%,-8.47% (active),-18.2% (active),18.3%,1.86% (active),12%,-13.1% (active),1.74% (active),-12.3% (active)
CCCCSc1nc(Nc2ccc(/C(C)=N/NC(N)=S)cc2)c(C#N)c(-c2ccc(OC)cc2)n1,40.2%,67.8%,11.8%,130%,-43.9% (active),94.9%,68.4%,-27.2% (active),20.3%,25.8%,67.2%,42.9%,59.3%,97.2%,49.2%,38.2%,94.5%,79.3%,87.7%
C#CCNC(=O)CCC(=O)OC[C@]12CC[C@@H](C(=C)C)[C@@H]1C1CC[C@@H]3[C@@]4(C)CCCNC(C)(C)[C@@H]4CC[C@@]3(C)[C@]1(C)CC2 (some centres undefined),-7.1% (active),-6.58% (active),-59.9% (active),47.3%,30.3%,26.9%,-3.31% (active),-71% (active),14.4%,-75.1% (active),10.9%,11%,-32.2% (active),-92.3% (active),-65.7% (active),-60.3% (active),-99.1% (active),6.5% (active),-94.9% (active)
